# High-throughput results as filed in PubChem.
# Most compounds without a hit are left out; they make up all but 4.7% or so of the library.
# FBA Mtb inh – Mtb fructose-bisphosphate aldolase inhibition; inhibition, % at 1 µM; actives 2.3% (n = 360,000); purified M. tuberculosis FBA, fluorescence read-out; P9WQA3; in the data active = inhibition above about 27%;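 note: 0% = vehicle and 100% = reference inhibitor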
# Target sequence (P9WQA3 whole entry, looked up): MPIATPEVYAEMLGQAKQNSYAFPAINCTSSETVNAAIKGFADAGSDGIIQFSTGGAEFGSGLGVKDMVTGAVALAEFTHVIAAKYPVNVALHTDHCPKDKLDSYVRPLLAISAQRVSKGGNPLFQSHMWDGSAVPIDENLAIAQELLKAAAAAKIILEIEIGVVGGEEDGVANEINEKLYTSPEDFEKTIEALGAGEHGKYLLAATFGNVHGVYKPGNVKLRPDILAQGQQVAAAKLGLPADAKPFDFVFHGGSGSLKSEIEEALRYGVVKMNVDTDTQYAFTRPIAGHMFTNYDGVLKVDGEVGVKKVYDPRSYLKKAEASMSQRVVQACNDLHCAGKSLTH
# VHR inh abs – inhibitors of human VHR1 phosphatase (DUSP3); P51452; recombinant VHR phosphatase, pNPP absorbance; inhibition, % at 13.3 µM; actives 0.52% (n = 290,000); AID 1654; in the data active = inhibition above about 50%
# CCHFV vOTU inh – CCHFV vOTU protease inhibition; Pep-AMC fluorescence; inhibition, % at 11.5 µM; actives 0.55% (n = 370,000); note: 0% = vehicle wells with enzyme and 100% = no enzyme wells
# SARS 3CLpro inh – SARS-CoV 3CLpro protease inhibition; recombinant SARS-CoV 3CLpro, quenched FRET peptide cleavage; actives 0.14% (n = 290,000); AID 1706; inhibition, % at 6 µM; P0C6X7; in the data active = inhibition above about 12%
# GDH-TPI counter – GDH-TPI coupled enzyme inhibition counter-screen; GDH-TPI coupled enzyme counterscreen, NADH absorbance; AID 588335; actives 1.2% (n = 360,000); inhibition, % at 4.8 µM;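 note: 0% = DMSO wells and 100% = wells lacking the enzyme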
# RecA intein inh – blocks M. tuberculosis RecA intein splicing. P9WHJ3. inhibition, % (no concentration beside the values). cell-free RecA intein splicing, fluorescence. actives 0.75% (n = 290,000); in the data active = inhibition above about 30%;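 note: 0% = vehicle wells and 100% = reference inhibitor control wells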
# The depositor's hits bear a star; x = no result given; + = active, no number. Cut-off read from the data, not from the text of the source, unless noted: active = inhibition above about 30%; inactive = the rest.
SMILES,FBA Mtb inh,VHR inh abs,CCHFV vOTU inh,SARS 3CLpro inh,GDH-TPI counter,RecA intein inh
COc1cc([C@H]2Oc3cc([C@H]4Oc5cc(O)cc(O)c5C(=O)[C@@H]4O)ccc3O[C@@H]2CO)ccc1O,5,17,12,0,34*,-3
O=c1c2cc(N3CCOCC3)ccc2[nH]c(=S)n1CCCN1CCCCC1,4,9,-10,-3,31*,-11
CCC(C)Sc1ccc(-c2nc3ccc(C)cn3c2NCc2ccccc2)cc1OC (stereo unspecified),116*,x,x,x,42*,-1
COC(=O)Nc1nnc(/C=C/c2ccccc2)s1,+,-8,-134,-3,24,-7
CCOC(=O)c1ccc(NC(=O)/C=C/c2cccs2)cc1,-1,5,23,-4,32*,5
COC(=O)c1cc2c(c3c4cc(OC)ccc4n(C(=O)c4ccccc4)c13)C(=O)N(Cc1ccco1)C2,x,x,-1,x,x,x
C/C=C(/C)C(=O)OC(C)(C)[C@@H]1Cc2c(ccc3ccc(=O)oc23)O1,+,1,-57,2,8,3
CC(=O)NC1=C(N2CC2C)C(=O)C(NC(C)=O)=C(N2CC2C)C1=O (stereo unspecified),-4,x,16,x,32*,x
C=CCn1c(O)c(N=Nc2ccccc2C)c2ccccc21,x,2,-16,-2,x,-3
CCC1=[N+](CC(=O)c2ccc(C)cc2)CCn2cccc21,3,27,-3,4,35*,x
COc1cccc(S(=O)(=O)N(C)C[C@H]2OCc3cnnn3CCCC(=O)N([C@H](C)CO)C[C@H]2C)c1,1,x,5,x,15,x
Cc1[nH]nc2c1C1(CCOC1C)C(C#N)=C(N)O2 (stereo unspecified),-4,-7,-12,0,8,-1
COc1cc(/C=C2/SC(=S)N(CCC(=O)N3CCN(C)CC3)C2=O)cc(OC)c1OC,-1,x,16,x,11,x
CC1CCN(CCCNC(=O)C2CCC(CNS(=O)(=O)c3cccc4nsnc34)CC2)CC1 (stereo unspecified),4,51*,0,1,7,2
CC1(c2ccncc2)Nc2ccccc2-c2nc3ccccc3n21 (stereo unspecified),158*,6,-226,-2,8,0
CC1C2=C(CC(C)(C)CC2=O)NC2=C1C(=O)CC(C)(C)C2,+,-3,-260,3,-3,-390
COc1ccc(/C(O)=C2/C(=O)C(=O)N(CCN3CCOCC3)C2c2cccnc2)cc1OC (stereo unspecified),-2,9,5,1,10,-1
O=C(Cn1ccc2ccccc2c1=O)N1CCN(Cc2ccc3c(c2)OCO3)CC1,1,22,9,-1,4,-1
CN=C1SC(CC(=O)Nc2ccccc2F)C(=O)N1/N=C/c1ccc(O)c(OC)c1 (stereo unspecified),3,-18,28,4,52*,0
COc1ccc(CN2C(=O)c3ccccc3C2c2nnnn2Cc2ccccc2)cc1OC (stereo unspecified),x,x,-4,x,x,x
COc1ccccc1-c1oc2ccccc2c1-c1ccc2c(c1)OCO2,12,x,-6,x,-1,x
COc1ccc2cc(C(N)=O)/c(=N\NC(=O)c3ccccc3)oc2c1,112*,x,-54,-11,9,-17
COc1ccc([C@H]2OC(=O)C[C@H]2C(=O)N2CCCCC2)cc1OC,x,x,0,x,x,x
CN(C)c1ccc(C=NCCC2(c3ccccc3)CCOC(C)(C)C2)cc1 (stereo unspecified),0,-8,7,3,56*,0
Nc1cc2ccccc2cc1NS(=O)(=O)N1CCCCC1,x,x,-9,x,x,x
SMILES,FBA Mtb inh,VHR inh abs,CCHFV vOTU inh,SARS 3CLpro inh,GDH-TPI counter,RecA intein inh
C=CC[C@@H](CC(=O)OC(C)(C)C)C(=O)OC[C@@H]1CCCN1C(=O)[C@@H](CC=C)CC(=O)N(CCO)Cc1ccccc1,-1,x,17,x,-2,x
CC1=CC2(O)OCCN(CCO)C2=CC1=O (stereo unspecified),5,18,2,8,0,66*
Cc1c(C)c2ccc(OCC(=O)N[C@@H](Cc3c[nH]c4ccccc34)C(=O)O)cc2oc1=O,10,8,-1,1,27,0
Cc1cccc(C(=O)c2cnc3ccccc3c2-c2ccccc2)c1,-10,9,9,2,4,33*
CCOC(=O)c1cc(-c2ccc(C#N)cc2)nc2c1c(C)nn2CCC#N,22,-2,-1,0,0,1
N#C/C(=C\c1c(N2CCCCCC2)nc2ccccn2c1=O)C(N)=O,4,x,-2,-4,12,5
COc1cccc(NC(=O)Cc2nnc(SCCOc3ccccc3)n2C)c1,2,15,6,0,10,5
CN(C(=O)c1cccc(COc2ccc(Cl)cc2Cl)c1)c1ccccc1,2,-2,-8,2,2,35*
